Measurements: PubChem BioAssay (Tox21)
Records with an inconclusive call do not appear. Calls of active or inactive are those of the source. Unless noted, calls follow the shape of the dose curve; as a rule, active = well fitted curve in the direction sought with a large enough effect in the repeat runs; inconclusive = weak or mixed curves; inactive = no such curve, though single readings can be large; an effect the other way counts as inactive or inconclusive.

Experiments:
[1] = qHTS assay to identify small molecule agonists of the peroxisome proliferator-activated receptor delta (PPARd) signaling pathway - cell viability counter screen (AID 743211); details: PPARd-bla HEK293H viability, CellTiter-Glo luminescence, 17 h; series mostly up to 62.6 µM; also: nearly all actives have a fitted effect of over 55% in size
In short: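 Tox21 library compounds, delivered in DMSO, were incubated 17 h with PPARd-bla HEK293H cells; cytotoxicity was taken from CellTiter-Glo luminescence read 30 min after reagent addition.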

[2] = molecular target: Peroxisome proliferator-activated receptor delta (Homo sapiens) (UniProt Q03181); experiment: qHTS assay to identify small molecule agonists of the peroxisome proliferator-activated receptor delta (PPARd) signaling pathway (AID 743212; calls by dose curve;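 also: HEK293H cells with PPARd UAS beta-lactamase reporter GeneBLAzer system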); details: HEK293H PPARd-UAS-bla, beta-lactamase FRET ratio, 17 h; series mostly up to 62.6 µM
In short: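 GeneBLAzer UAS-bla HEK293H cells carrying a PPARδ construct were exposed to compounds at 37 °C. Beta-lactamase activity was read by FRET fluorescence after 2 h at room temperature with LiveBLAzer B/G substrate.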

[3] = molecular target: Peroxisome proliferator-activated receptor delta (Homo sapiens) (UniProt Q03181); experiment: qHTS assay to identify small molecule antagonists of the peroxisome proliferator-activated receptor delta (PPARd) signaling pathway (AID 743215; active = well fitted inhibition curve with a large enough effect in the signal ratio in the repeat runs, not every such curve was filed as active; the % refers to the signal ratio;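 also: cells stimulated with agonist L165041 at 300 nM final during compound exposure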); details: HEK293H PPARd-UAS-bla, beta-lactamase FRET ratio, antagonist, 17 h; series mostly up to 62 µM
In short: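 Inhibition of L165041-driven (300 nM final) PPARd signaling is scored in HEK293H UAS-bla cells. Exposure lasts 17 h at 37 C; beta-lactamase activity is then read by FRET substrate fluorescence after 2 h at room temperature.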

[4] = qHTS assay to identify small molecule agonists of the farnesoid-X-receptor (FXR) signaling pathway - cell viability counter screen (AID 743218); details: FXR-bla HEK293T viability, CellTiter-Glo luminescence, 16 h; series mostly up to 62.6 µM; also: nearly all actives have a fitted effect of over 45% in size
In short: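 Cytotoxicity counter-screen run in parallel, same wells: FXR-UAS-bla HEK 293T cells dosed 16 h at 37 C, viability read by CellTiter-Glo luminescence after 30 min at room temperature.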

[5] = qHTS assay to identify small molecule antagonists of the farnesoid-X-receptor (FXR) signaling pathway - cell viability counter screen (AID 743221; active = well fitted cell-killing curve with a large enough effect in the repeat runs, not every such curve was filed as active; also: nearly all actives have a fitted effect of over 50% in size); details: FXR-bla HEK293T viability, CellTiter-Glo luminescence, 16 h; series mostly up to 62.6 µM
In short: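 Cytotoxicity is taken from ATP luminescence (CellTiter-Glo, 30 min, room temperature) in FXR-bla HEK 293T cells previously incubated 16 h at 37 C with compound and chenodeoxycholic acid at 50 uM final.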

[6] = qHTS assay to identify small molecule antagonists of the peroxisome proliferator-activated receptor delta (PPARd) signaling pathway - cell viability counter screen (AID 743213); details: PPARd-bla HEK293H viability, CellTiter-Glo luminescence, 17 h; series mostly up to 62 µM; also: nearly all actives have a fitted effect of over 50% in size
In short: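 Cytotoxicity counter screen: CellTiter-Glo luminescence read 30 min after addition, in the same wells as the reporter assay. There, PPARd UAS-bla HEK293H cells (3000/well) were treated 17 h at 37 C with compound and 300 nM L165041.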

Measured: Potency

Chain of Peroxisome proliferator-activated receptor delta (Homo sapiens) (Q03181 whole entry, looked up): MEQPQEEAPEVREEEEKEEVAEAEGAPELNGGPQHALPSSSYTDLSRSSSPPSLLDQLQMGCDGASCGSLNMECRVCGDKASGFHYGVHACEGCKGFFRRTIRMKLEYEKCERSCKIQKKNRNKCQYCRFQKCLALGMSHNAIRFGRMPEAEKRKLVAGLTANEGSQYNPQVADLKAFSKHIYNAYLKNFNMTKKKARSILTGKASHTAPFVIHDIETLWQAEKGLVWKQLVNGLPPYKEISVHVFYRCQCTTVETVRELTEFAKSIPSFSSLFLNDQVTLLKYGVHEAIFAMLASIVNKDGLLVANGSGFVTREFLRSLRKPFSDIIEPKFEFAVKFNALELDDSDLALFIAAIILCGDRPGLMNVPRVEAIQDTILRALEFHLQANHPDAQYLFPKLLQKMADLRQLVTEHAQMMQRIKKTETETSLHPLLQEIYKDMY

C=C(C)C(=O)OCCCCCCCCCCCCC
not listed: [6]
inactive: all other assays above

CC1CC(C)C(=O)C1=O (centres undefined)
not listed: [6]
inactive: all other assays above

C[C@@H]1CC(=O)NN=C1c1ccc(NN=C(C#N)C#N)cc1
inactive: [1] | [6] | [4] | [5]
